In article PMC7819943, “Rice protein-binding microarrays: a tool to detect cis-acting elements near promoter regions in rice”:
In all, about 39,000 sequences were measured (“fluorescence intensity (a.u.)”: median about 4,300, highest 2% from about 39,000 on). This is one part of a sample in which the highest values are shown more often than they occur.

These sequences were tested against T1, OsSMF1 (Oryza sativa, UniProt Q6ZLB0 1-436) (assay: protein-binding microarray (RPBM); PBS, 2% BSA, 51.3 ng/ul salmon testes DNA, 50 uM zinc acetate, 200 nM TF, 25 C, 1 h; high values mean tight binding). Conditions: protein: recombinant; tags: N-terminal polyhistidine and DsRed monomer fusion (pET32a); chain copies: 2; label: CyDye5-dUTP incorporated in the synthesized complementary strand; 3' TTTTT single-stranded linker to array surface; dsDNA, one strand shown.
T1 sequence: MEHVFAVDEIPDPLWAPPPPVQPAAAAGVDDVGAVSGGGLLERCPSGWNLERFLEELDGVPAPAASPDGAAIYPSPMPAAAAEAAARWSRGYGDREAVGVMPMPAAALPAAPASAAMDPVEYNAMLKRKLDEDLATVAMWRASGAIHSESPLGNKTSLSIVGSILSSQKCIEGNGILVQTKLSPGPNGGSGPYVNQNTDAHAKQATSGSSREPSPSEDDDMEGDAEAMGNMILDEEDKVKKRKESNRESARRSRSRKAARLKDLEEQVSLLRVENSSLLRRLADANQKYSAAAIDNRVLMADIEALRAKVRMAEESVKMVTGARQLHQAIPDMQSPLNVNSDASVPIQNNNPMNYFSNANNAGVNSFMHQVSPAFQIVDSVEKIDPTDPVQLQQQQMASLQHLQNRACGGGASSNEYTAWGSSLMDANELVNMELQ
Procedure, shortened: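 Transcription factors, each fused N-terminally to a polyhistidine tag and DsRed, were expressed in E. coli BL21-CodonPlus and purified on Ni–NTA. A custom Agilent array was made double-stranded by primer extension with Cy5-dUTP and blocked with 2% BSA. It was incubated with 200 nM protein in PBS, 2% BSA, salmon testes DNA and 50 µM zinc acetate at 25 °C for 1 h, then washed. The binding signal is per-feature fluorescence intensity (arbitrary units) read on an Axon 4000B scanner.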

Sequence | binding signal
GGGCCCAGCAGGTTCCTAGTAGACTTCGTCGTAGTGGGACCGGAGTCACCTAGTGCAG | 8310 fluorescence intensity (a.u.)
AAAATATATTACTACCTCCGTTTCATATTATAAGACTTTCCGGAGTCACCTAGTGCAG | 65400 fluorescence intensity (a.u.)
TGAATATAAACACAACTACATTTAGCGACAGAAGAAGAACCGGAGTCACCTAGTGCAG | 40600 fluorescence intensity (a.u.)
TAAGCTAACCTTGTACTAAGATGTGACACATCCAAGTACACGGAGTCACCTAGTGCAG | 3630 fluorescence intensity (a.u.)
ATGAAGGATGCTTAAAAGTCTATTTTGCCTCGGCAAAATACGGAGTCACCTAGTGCAG | 28700 fluorescence intensity (a.u.)
GCGGAGGTCGACCTTGGCGAGGTCGTCCACGTCCGGGTGCCGGAGTCACCTAGTGCAG | 3340 fluorescence intensity (a.u.)
CACAGGCAGGCCTGCAACATGCGTCACGCAGACTTTGATGCGGAGTCACCTAGTGCAG | 4140 fluorescence intensity (a.u.)
CTCCGCCGCTGGCCGCCTTGCCTGCTTGAGAGGAGGAGAGCGGAGTCACCTAGTGCAG | 26800 fluorescence intensity (a.u.)
CGATCGATCGATTGTGAGCACCGAACTCCCTTAATTAGGACGGAGTCACCTAGTGCAG | 3390 fluorescence intensity (a.u.)
TAGCTCGTACTCCTACATCGTAGCCACCGCGCCTCCCATGCGGAGTCACCTAGTGCAG | 3640 fluorescence intensity (a.u.)
GATATCATGTAGGAGTAGTAGTTGTTATGTGTGTGGGCTACGGAGTCACCTAGTGCAG | 13000 fluorescence intensity (a.u.)
GTTAATGGTGACTTTATTTTCGTCTGTTACAAAACGGAAGCGGAGTCACCTAGTGCAG | 3250 fluorescence intensity (a.u.)
CAAACCACAGTGTTCCACGTCATCATCAATTGACAGCCGTCGGAGTCACCTAGTGCAG | 37800 fluorescence intensity (a.u.)
TGGAGGGCAGTTTCGCTGACGTGGCGGTGTTGACCTAGTGCGGAGTCACCTAGTGCAG | 34200 fluorescence intensity (a.u.)
CCCACCTGTGACTCAGCGAGCCGACTGCCACGTCAGACAACGGAGTCACCTAGTGCAG | 34400 fluorescence intensity (a.u.)
TGTGAATTACTAGTAGTACGTAAGCATAAATACGCCACCCCGGAGTCACCTAGTGCAG | 3550 fluorescence intensity (a.u.)
TTAATGATTTTATTTGAATGGATCAGGGTCCAATTTGCTGCGGAGTCACCTAGTGCAG | 55800 fluorescence intensity (a.u.)
AACGGGGCCTCGTAGCAACAGCTCTGACGCACGTGACCTCCGGAGTCACCTAGTGCAG | 5400 fluorescence intensity (a.u.)
TCGTCGCACGACCAGACCAGCAGCACCAACTCCCTTTCTGCGGAGTCACCTAGTGCAG | 3160 fluorescence intensity (a.u.)
GTCGGATCCCCGCGCAATCATACACACGTGTCGCCGTCGCCGGAGTCACCTAGTGCAG | 8730 fluorescence intensity (a.u.)
CATGGCCACGTCCGCCACCTTGCGGATGCCGGAGGGTAAGCGGAGTCACCTAGTGCAG | 41400 fluorescence intensity (a.u.)

Sequence | binding signal
TGGAGCTAGTCAAGTAGACAGATCATACTATTCCCCAATTCGGAGTCACCTAGTGCAG | 4150 fluorescence intensity (a.u.)
ATGCTAGAAAGTCTTATAACCTGAAACGGAGGTAGTAGGACGGAGTCACCTAGTGCAG | 65000 fluorescence intensity (a.u.)
TTCTCCGGCCGCCGCCGCCATCGCCGCCGGCCGTAGCATGCGGAGTCACCTAGTGCAG | 56000 fluorescence intensity (a.u.)
CCTCCTCGCTGCCCAGCCACCGCCGCCCTCCCGTCCCGCGCGGAGTCACCTAGTGCAG | 3490 fluorescence intensity (a.u.)
GGGATGGCCAGATTGGAACTCAGCAGACTCGCTGATGACTCGGAGTCACCTAGTGCAG | 3800 fluorescence intensity (a.u.)
GTTGTCAAATGAGTCAATTAGATATTTCCAACCCACACTACGGAGTCACCTAGTGCAG | 4900 fluorescence intensity (a.u.)
GTCACCTAAGTGCCATGTCAACGCCACGTGGAAAGAAGACCGGAGTCACCTAGTGCAG | 25100 fluorescence intensity (a.u.)
CTACTGACACGTAGGTGCCACCATGGCATGCCACGTCAGCCGGAGTCACCTAGTGCAG | 61500 fluorescence intensity (a.u.)
GTTATAAGACGTTTTGATTTTAGTCAAAGTCAAACTATTCCGGAGTCACCTAGTGCAG | 32600 fluorescence intensity (a.u.)
TCCCGATCGACGCGTGCATGGCGGCGAGCCTTCTGTCCCACGGAGTCACCTAGTGCAG | 3330 fluorescence intensity (a.u.)
GTTAATTAATACTCTCCGTTTCATATTATAAGGCGTTTGACGGAGTCACCTAGTGCAG | 26400 fluorescence intensity (a.u.)
TTCACATCGTTGCAATAAATAATTATACCACTACTTCATACGGAGTCACCTAGTGCAG | 24800 fluorescence intensity (a.u.)
ACAAACCAACCAACCCTCCTCGCCGCGGCCGCCGCCACCGCGGAGTCACCTAGTGCAG | 3400 fluorescence intensity (a.u.)
CTTTGGCTTTTAGCCATAGACTTTGATCCATGAGTTAGAACGGAGTCACCTAGTGCAG | 40900 fluorescence intensity (a.u.)
GAACGGTCAAATAGCCGTTAGTGCCACGTGGCGCCTTCCCCGGAGTCACCTAGTGCAG | 25100 fluorescence intensity (a.u.)
GTCAAAACCGCCACGTAGACGCCACGTCATCGAAACCGCCCGGAGTCACCTAGTGCAG | 40400 fluorescence intensity (a.u.)
GGCTTAAGTCAAGCTAATTTTAGATATTTATTATTTTGTGCGGAGTCACCTAGTGCAG | 3900 fluorescence intensity (a.u.)
CCCATTGATGCTACAGAGAGTCCACGTCACCCTCGTCTGCCGGAGTCACCTAGTGCAG | 42800 fluorescence intensity (a.u.)
ATTCCTATCATTGGAGTATGTGTGCACGTCATTAGTGCCACGGAGTCACCTAGTGCAG | 6500 fluorescence intensity (a.u.)
ACGACACTACCAATTGTTTGGCCTTCAATCCAAACTAGCACGGAGTCACCTAGTGCAG | 3500 fluorescence intensity (a.u.)
ATTATGTAATGCCTGTTGATGTCAGACCACTCCAAATGCTCGGAGTCACCTAGTGCAG | 3480 fluorescence intensity (a.u.)
